Eight molecules from PubChem BioAssay (Tox21) can be followed below.

Assay [1] can be described thus: qHTS assay to identify small molecule antagonists of the estrogen related receptor (ERR) signaling pathway from Tox21 library - cell viability counter screen (AID 1224834). Note: nearly all actives have a fitted effect of over 30% in size. Put shortly: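 ERR reporter cells were plated 6 h before compound addition, then exposed to test compounds in DMSO for 17.5 h at 37 C. Viability was read as CellTiter-Fluor fluorescence after a 30-minute incubation at 37 C.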

Assay [2] has as its target Luciferin 4-monooxygenase (Photinus pyralis) (UniProt P08659). Kind of assay: qHTS assay to identify small molecule inhibitors of firefly luciferase (AID 1224835). Note: nearly all actives have a fitted effect of over 25% in size. Note: potency is the fitted concentration of half-maximal effect. Put shortly:
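Inhibition of purified Photinus luciferase is measured by luminescence. Substrate levels (D-luciferin, ATP) sit at their KM values. Each compound is tested in a concentration series.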
Background: In qHTS, concentration-response curves come from the screen itself.

A short description of assay [3]: qHTS assay to identify small molecule agonists of the constitutive androstane receptor (CAR) signaling pathway - cell viability counter screen (AID 1224836). Note: nearly all actives have a fitted effect of over 45% in size. Put shortly:
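Viability read-out: CellTiter-Fluor fluorescence after 23 h compound exposure at 37 C/5% CO2 in double-stable HepG2-CYP2B6-hCAR cells, with PK11195 present at 0.75 uM final; compounds tested in 15-point titration.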

Assay [4] is described as follows: qHTS assay to identify small molecule antagonists of the constitutive androstane receptor (CAR) signaling pathway - cell viability counter screen (AID 1224837). Note: nearly all actives have a fitted effect of over 45% in size. Put shortly:
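HepG2 cells stably expressing hCAR and a CYP2B6-2.2kb reporter were plated and pre-incubated 4 hr at 37 C/5% CO2, then given compounds at 15 concentrations plus 50 nM CITCO (final). After 23 hr, viability was read by CellTiter-Fluor fluorescence.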

For assay [5], the target named is Nuclear receptor subfamily 1 group I member 3 (Homo sapiens) (UniProt Q14994). Description: qHTS assay to identify small molecule antagonists of the constitutive androstane receptor (CAR) signaling pathway (AID 1224838). Note: nearly all actives have a fitted effect of over 40% in size. Put shortly: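 HepG2 cells stably co-transfected with hCAR and a CYP2B6-2.2kb luciferase reporter were seeded 4 h before compound addition at 15 concentrations. Cells were stimulated with 50 nM CITCO (final) for 24 h at 37 C; luciferase luminescence was then read.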

Assay [6] has the same target. Description: qHTS assay to identify small molecule agonists of the constitutive androstane receptor (CAR) signaling pathway (AID 1224839). Note: nearly all actives have a fitted effect of over 15% in size. Note: potency is the fitted concentration of half-maximal effect. Put shortly: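 Luminescence read-out (ONE-Glo, 30 min, room temperature) from double-stable HepG2-CYP2B6-hCAR cells exposed 24 h to 15-point compound series in presence of 0.75 uM PK11195 final.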
Assay [7] has as its target Thyrotropin receptor (Homo sapiens) (UniProt P16473). Kind of assay: qHTS assay to identify small molecule agonists of the thyroid stimulating hormone receptor (TSHR) signaling pathway (AID 1224843; calls by dose curve; note: nearly all actives have a fitted effect of over 45% in size). Put shortly:
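Screening of the Tox21 10K collection used HEK293 cells engineered with TSHR at 800 cells per well. After a 30-min room-temperature compound exposure, HTRF cAMP reagents were added and fluorescence recorded 1 h later.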

The nature of assay [8]: qHTS assay to identify small molecule agonists of the hypoxia (HIF-1) signaling pathway - cell viability counter screen (AID 1224844; calls by dose curve; note: nearly all actives have a fitted effect of over 50% in size). Put shortly: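 HRE-bla ME-180 cells in medium with 0.5% dialyzed FBS were preincubated 5 hrs at 37C, exposed to compounds for 17 hrs, then viability was read as CellTiter-Glo luminescence after 30 min at room temperature, in the reporter wells.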

Assay [9] is described as follows: qHTS assay to identify small molecule agonists of H2AX (AID 1224845; active = well fitted activation curve with a large enough effect in the signal ratio in the repeat runs, not every such curve was filed as active; the % refers to the signal ratio). In a few lines: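 Phospho-H2AX Ser139 measured by HTRF (ex 320 nm; em 665 and 620 nm) after 24 hr antibody incubation. Compounds, 15 concentrations, 0.76% DMSO, were applied to CHO-K1 cells for 3hr at 37C before lysis.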
Assay [10] can be described thus: qHTS assay to identify small molecule agonists of the hypoxia (HIF-1) signaling pathway (AID 1224846; active = well fitted activation curve with a large enough effect in the signal ratio in the repeat runs, not every such curve was filed as active; the % refers to the signal ratio). Put shortly: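 HRE-bla ME-180 cells (beta-lactamase reporter under hypoxia response element) were plated at 2,000 cells/well in medium with 0.5% dialyzed FBS, rested 5 hrs, then given compounds in DMSO for 17 hrs at 37C, 5% CO2. Reporter induction was read with CCF4-AM FRET substrate.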

A short description of assay [11]: qHTS assay to identify small molecule agonists of H2AX - cell viability counter screen (AID 1224847; calls by dose curve; note: nearly all actives have a fitted effect of over 30% in size; note: potency is the fitted concentration of half-maximal effect). In a few lines:
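CHO-K1 wt, 1000 cells/well, o/n 37C; cpds 15 conc, 3 h 37C, 0.76% DMSO; CellTiter-Glo, 30 min RT, luminescence.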

A short description of assay [12]: qHTS RealTime-Glo MT Cell Viability Assay in HepG2 cells - 24 hour (AID 1224867). Note: nearly all actives have a fitted effect of over 50% in size. In a few lines: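 HepG2 cells were seeded at 600 cells/well together with NanoLuc luciferase and a cell-permeant prosubstrate, preincubated 5 h at 37 C/5% CO2, then pin-dosed with compounds in DMSO. Nonlytic luminescence from viable cells was read at each time point.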
A short description of assay [13]: qHTS RealTime-Glo MT Cell Viability Assay in HEK293 cells - 32 hour (AID 1224868). Note: nearly all actives have a fitted effect of over 50% in size. Note: potency is the fitted concentration of half-maximal effect. In a few lines: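 HEK293 cells were seeded at 600 cells/well together with NanoLuc luciferase and cell-permeant prosubstrate, preincubated 5 h at 37 C/5% CO2, then given compound in DMSO by pintool. Luminescence from viable-cell prosubstrate reduction was read repeatedly over 40 h.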

A short description of assay [14]: A CellTox Green Cytotoxicity Assay to monitor cytotoxicity in HEK293 cells - 0 hour (AID 1224869). Note: nearly all actives have a fitted effect of over 50% in size. In a few lines:
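HEK293 cells premixed with CellTox Green dye were seeded at 600 cells/well and left 5 h at 37 C/5% CO2 before pin transfer of 23 nL compound in DMSO. Fluorescence from dye bound to dead-cell DNA was read during 40 h treatment.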

A short description of assay [15]: qHTS RealTime-Glo MT Cell Viability Assay in HepG2 cells - 40 hour (AID 1224870). Note: nearly all actives have a fitted effect of over 50% in size. In a few lines:
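Real-time viability: cells seeded at 600 per well together with NanoLuc and cell-permeant prosubstrate, compounds added after 5 h incubation. Luminescence tracked at 0, 8, 16, 24, 32 and 40 h of exposure.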

Assay [16] in a line: qHTS assay to identify small molecule antagonists of the estrogen related receptor signaling pathway with the pleiotropic PPARgamma coactivator (PGC) from Tox21 10K library (AID 1224841; call rule not given here). Put shortly: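 PGC/ERR reporter cells were seeded at 2,000 cells/well and held 6 hours at 37 C/5% CO2 before pin-tool addition of compounds in DMSO. After 18 hours at 37 C, One-Glo was added and luminescence read after 30 minutes at room temperature.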

The nature of assay [17]: qHTS assay to identify small molecule agonists of the estrogen related receptor signaling pathway with the pleiotropic PPARgamma coactivator (PGC) from Tox21 10K library (AID 1224842). Note: nearly all actives have a fitted effect of over 15% in size. In a few lines:
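Luminescence from One-Glo (30 min, room temperature) measured after PGC/ERR cells had 18 h at 37 C with pinned compound (23 nL in DMSO). Cells had been seeded at 2,000 per well and pre-incubated 6 h.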

The nature of assay [18]: qHTS assay to identify small molecule antagonists of the estrogen related receptor (ERR) signaling pathway from Tox21 library (AID 1224848). Note: nearly all actives have a fitted effect of over 50% in size. In a few lines:
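Antagonist-mode screen of the Tox21 10K library in an NTP-provided ERR reporter cell line; 18 h compound exposure at 37 C, luminescence measured with ONE-Glo.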

Assay [19] is described as follows: qHTS assay to identify small molecule agonists of the estrogen related receptor (ERR) signaling pathway from Tox21 library (AID 1224849; calls by dose curve; note: nearly all actives have a fitted effect of over 15% in size). Particulars: ERR reporter cell line, ONE-Glo luciferase, 18 h; at 92.4 µM (top of the series) unless noted. Put shortly: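 ERR reporter cell line (NTP) seeded, rested 6 h at 37 C/5% CO2, then pinned with Tox21 compounds in DMSO. After 18 h at 37 C, ONE-Glo luciferase luminescence was read following 30 min at room temperature.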

Assay [20] in a line: qHTS assay to identify small molecule antagonists of the estrogen related receptor signaling pathway with the pleiotropic PPARgamma coactivator (PGC) from Tox21 10K library - cell viability counter screen (AID 1224840; active = well fitted cell-killing curve with a large enough effect in the repeat runs, not every such curve was filed as active; note: nearly all actives have a fitted effect of over 40% in size). Put shortly:
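PGC/ERR cells were seeded at 2,000 cells/well and left 6 hours at 37 C/5% CO2 before pin-tool addition of compounds in DMSO. After 17.5 hours at 37 C, CellTiter-Fluor was added and fluorescence read 30 minutes later.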

A number with no mark means an inactive call. Inconclusive results are not listed. Calls of active or inactive are those of the source. Unless noted, calls come from the whole dose curve; as a rule, active = well fitted curve in the direction sought with a large enough effect in the repeat runs; inconclusive = weak or mixed curves; inactive = no such curve, though single readings can be large; an effect the other way counts as inactive or inconclusive.
% is set by controls: 0 for no effect and ±100 for the full control effect.

Chain of Luciferin 4-monooxygenase (Photinus pyralis) (P08659 whole entry, looked up): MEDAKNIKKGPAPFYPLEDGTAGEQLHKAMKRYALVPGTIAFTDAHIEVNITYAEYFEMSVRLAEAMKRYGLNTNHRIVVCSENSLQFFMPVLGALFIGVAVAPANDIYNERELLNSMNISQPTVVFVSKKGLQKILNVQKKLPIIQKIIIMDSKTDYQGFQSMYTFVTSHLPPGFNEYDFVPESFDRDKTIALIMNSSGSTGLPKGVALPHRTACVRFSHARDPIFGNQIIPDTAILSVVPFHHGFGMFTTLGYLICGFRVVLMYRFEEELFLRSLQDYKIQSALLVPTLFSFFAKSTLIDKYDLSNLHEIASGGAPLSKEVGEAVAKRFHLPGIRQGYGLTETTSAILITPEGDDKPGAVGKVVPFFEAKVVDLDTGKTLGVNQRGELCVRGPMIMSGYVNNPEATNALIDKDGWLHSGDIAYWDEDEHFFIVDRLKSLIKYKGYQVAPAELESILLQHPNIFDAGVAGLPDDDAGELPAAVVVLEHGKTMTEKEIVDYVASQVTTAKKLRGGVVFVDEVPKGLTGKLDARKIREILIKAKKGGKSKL
Chain of Thyrotropin receptor (Homo sapiens) (P16473 whole entry, looked up): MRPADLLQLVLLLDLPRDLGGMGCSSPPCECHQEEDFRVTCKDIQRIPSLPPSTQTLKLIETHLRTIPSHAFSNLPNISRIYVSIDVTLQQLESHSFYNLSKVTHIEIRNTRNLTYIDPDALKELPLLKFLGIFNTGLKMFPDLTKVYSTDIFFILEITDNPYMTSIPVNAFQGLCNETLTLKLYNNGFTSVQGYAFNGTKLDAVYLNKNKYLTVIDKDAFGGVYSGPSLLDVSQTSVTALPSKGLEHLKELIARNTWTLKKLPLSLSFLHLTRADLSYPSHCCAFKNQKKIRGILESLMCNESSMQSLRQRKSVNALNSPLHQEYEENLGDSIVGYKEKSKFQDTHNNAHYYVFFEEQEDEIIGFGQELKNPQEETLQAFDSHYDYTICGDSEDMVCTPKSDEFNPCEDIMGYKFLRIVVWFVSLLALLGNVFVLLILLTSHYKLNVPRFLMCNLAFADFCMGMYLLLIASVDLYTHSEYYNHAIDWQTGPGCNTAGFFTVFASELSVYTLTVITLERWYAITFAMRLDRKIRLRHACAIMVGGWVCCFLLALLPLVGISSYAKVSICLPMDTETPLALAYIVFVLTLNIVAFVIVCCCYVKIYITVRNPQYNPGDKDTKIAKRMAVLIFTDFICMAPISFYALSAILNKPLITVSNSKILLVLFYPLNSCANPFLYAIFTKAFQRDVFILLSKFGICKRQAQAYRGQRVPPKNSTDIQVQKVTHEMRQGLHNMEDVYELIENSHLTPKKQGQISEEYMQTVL
Chain of Nuclear receptor subfamily 1 group I member 3 (Homo sapiens) (Q14994 whole entry, looked up): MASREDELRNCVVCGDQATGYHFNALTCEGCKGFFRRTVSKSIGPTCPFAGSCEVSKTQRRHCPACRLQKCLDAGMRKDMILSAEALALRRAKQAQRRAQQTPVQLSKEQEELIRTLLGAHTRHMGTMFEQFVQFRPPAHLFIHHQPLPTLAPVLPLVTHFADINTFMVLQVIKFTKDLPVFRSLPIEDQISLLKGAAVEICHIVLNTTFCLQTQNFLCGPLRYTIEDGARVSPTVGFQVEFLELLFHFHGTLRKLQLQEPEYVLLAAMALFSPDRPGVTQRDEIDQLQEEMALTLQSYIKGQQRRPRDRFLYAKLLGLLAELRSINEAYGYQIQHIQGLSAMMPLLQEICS

Take `Cc1cc(O)c(C(C)C)cc1Cl`: the Potency entry in assay [1], in assay [2], in assay [3], in assay [4], in [5] and in assay [6] was “inactive” each time. The Potency entry in assay [7], in assay [8], in assay [9], in assay [12], in assay [13] and in [14] was “inactive” in each case. Also, in [15], the Potency result was “inactive”. Also, in [10], the outcome was inactive. In [11], the Potency was 89.8 µM (active).

Turning to `COCC(O)CO` (centres undefined), the Potency entry in assay [1], in assay [2], in assay [3], in [4], in [5] and in assay [6] was “inactive” in each case. For the same molecule, the Potency entry in [7], in assay [8], in assay [9], in assay [11], in assay [12] and in assay [13] was “inactive” throughout. Moreover, the Potency entry in assay [15] is “inactive”. For the same molecule, the result in assay [10] was inactive.

`CCCCC(CC)CNCC(CC)CCCC` (centres undefined): the Potency entry in assay [1], in assay [2], in [3], in [4], in assay [5] and in assay [6] was “inactive” in each case. Also, the Potency result in assay [16], in [17], in assay [7], in assay [8], in assay [11] and in assay [18] was “inactive” each time. Besides, the Potency result in [12], in assay [13], in assay [14] and in assay [15] was “inactive” throughout. In assay [10], the result was inactive. Moreover, the activity change, positive = activation in [19] was 4.2%.

For `Nc1ccc(C(=O)OCCCOC(=O)c2ccc(N)cc2)cc1`, the Potency result in assay [1], in [2], in [3], in [4], in assay [5] and in [8] was “inactive” each time. In addition, the Potency entry in assay [9], in [12], in assay [14] and in assay [15] was “inactive” each time. In addition, the Potency in assay [6] was 30.6 µM (active); in assay [13] it was 43.6 µM (active). For the same molecule, the result in [10] was inactive.

For the molecule `ON(Cc1ccccc1)Cc1ccccc1`, the Potency result in assay [1], in [2], in assay [3], in [4], in assay [5] and in assay [20] was “inactive” throughout. Further, the Potency entry in [7], in assay [8], in assay [9], in [11], in assay [13] and in [14] was “inactive” in each case. For the same molecule, the Potency entry in assay [15] was “inactive”. For the same molecule, the molecule was called inactive in [10].

Take `CCOC(=O)C(C)Oc1ccc(Oc2nc3ccc(Cl)cc3o2)cc1` (centres undefined): the Potency result in assay [1], in assay [3], in [4], in assay [5], in assay [20] and in assay [16] was “inactive” each time. The Potency entry in assay [17], in assay [8], in assay [9], in assay [11], in assay [18] and in assay [14] was “inactive” each time. Besides, the Potency is 39.9 µM (active) in [2] and 49 µM (active) in assay [13]. For the same molecule, the outcome in [10] was inactive. For the same molecule, the activity change, positive = activation in assay [19] was -11.6%.

Consider `CO/N=C1\CN(c2nc3c(cc2F)c(=O)c(C(=O)O)cn3C2CC2)CC1CN` (centres undefined), for which the Potency entry in assay [1], in assay [2], in [3], in [4], in assay [5] and in assay [6] was “inactive” in each case. Further, the Potency result in assay [17], in [7], in [8], in assay [9], in [11] and in [12] was “inactive” throughout. Moreover, the Potency result in assay [13], in assay [14] and in [15] was “inactive” each time. For the same molecule, the molecule was classed as inactive in [10]. The activity change, positive = activation in assay [19] is -26.9% [at 42.5 µM].

With `CCCCC/C(=C\c1ccccc1)CO`, the Potency entry in assay [1], in assay [2], in [3], in [4], in assay [5] and in [7] was “inactive” throughout. For the same molecule, the Potency entry in assay [9], in assay [13], in assay [14] and in [15] was “inactive” throughout. The molecule was classed as inactive in [10]. In addition, the Potency in [11] is 112 µM (active).
